What was measured:
Assay type in all cases: functional
Plasmodium falciparum [1] = assay: GSK_TCMDC: Inhibition of Plasmodium falciparum 3D7 in whole red blood cells, using parasite LDH activity as an index of growth. Test compounds present at 2uM
Plasmodium falciparum [2] = assay: GSK_TCMDC: Inhibition of Plasmodium falciparum Dd2 in whole red blood cells, using parasite LDH activity as an index of growth. Test compounds present at 2uM
HepG2 = assay: GSK_TCMDC: Percent inhibition of human HepG2 cell line. Test compounds present at 10uM.

Cl.O=C(c1ccc(Cl)c(Cl)c1)N1CCc2c([nH]c3ccccc23)C1CN1CCCC1 (stereo unspecified)
Inhibition (Plasmodium falciparum [1]): 94%
Inhibition (Plasmodium falciparum [2]): 16%
Inhibition (HepG2): 83%

CC[C@H](C)[C@@H](C(=O)N1CCOCC1)N1CC[C@H](NS(=O)(=O)CC(C)(C)c2ccc(Cl)cc2)C1=O
Inhibition (Plasmodium falciparum [1]): 100%
Inhibition (Plasmodium falciparum [2]): 95%
Inhibition (HepG2): 0%

O=C(Nc1ccc(OC2CCN(Cc3ccccc3)C2)c(Cl)c1)c1ccsc1.O=C(O)C(F)(F)F (stereo unspecified)
Inhibition (Plasmodium falciparum [1]): 93%
Inhibition (Plasmodium falciparum [2]): 75%
Inhibition (HepG2): 12%

C=CCN1C(=O)C(C(C)=O)=C(O)C1c1ccccc1 (stereo unspecified)
Inhibition (Plasmodium falciparum [1]): 93%
Inhibition (Plasmodium falciparum [2]): 97%
Inhibition (HepG2): 41%

Brc1ccc(Nc2nc(NCc3ccccc3)c3ccccc3n2)cc1
Inhibition (Plasmodium falciparum [1]): 100%
Inhibition (Plasmodium falciparum [2]): 99%
Inhibition (HepG2): 24%

COc1ccc(CCN(Cc2cccs2)C(=O)c2cc3sccc3n2C)cc1OC
Inhibition (Plasmodium falciparum [1]): 94%
Inhibition (Plasmodium falciparum [2]): 97%
Inhibition (HepG2): 0%

Cc1cccc2nc(-c3ccc(-c4ccc(CN5CC(C)OC(C)C5)cc4)cc3)[nH]c12.O=C(O)C(F)(F)F (stereo unspecified)
Inhibition (Plasmodium falciparum [1]): 97%
Inhibition (Plasmodium falciparum [2]): 96%
Inhibition (HepG2): 37%

O=C(Nc1ccc(Br)cc1)Nc1ccc(Cn2ncc(N3CCCNCC3)c(Cl)c2=O)cc1.O=C(O)C(F)(F)F
Inhibition (Plasmodium falciparum [1]): 87%
Inhibition (Plasmodium falciparum [2]): 15%
Inhibition (HepG2): 0%

Cc1ccc(NC(=O)c2cc(Br)cc(N3CCC(N(C)C)CC3)c2)cc1F.O=C(O)C(F)(F)F
Inhibition (Plasmodium falciparum [1]): 100%
Inhibition (Plasmodium falciparum [2]): 80%
Inhibition (HepG2): 23%

CCOc1cc(C)c(C2CCN(CCCCNC(=O)c3ccc(NC(=O)c4ccc(Cl)cc4)cc3)CC2)cc1C
Inhibition (Plasmodium falciparum [1]): 100%
Inhibition (Plasmodium falciparum [2]): 87%
Inhibition (HepG2): 10%

COc1cc(-n2cnc3cc(-c4ccc([N+](=O)[O-])cc4)sc3c2=O)ccc1OCCN1CCCC1.O=C(O)C(F)(F)F
Inhibition (Plasmodium falciparum [1]): 97%
Inhibition (Plasmodium falciparum [2]): 79%
Inhibition (HepG2): 44%

CN(C)c1ccc2nc(N)nc(N)c2c1Cl.Cl
Inhibition (Plasmodium falciparum [1]): 98%
Inhibition (Plasmodium falciparum [2]): 0%
Inhibition (HepG2): 68%

COc1cc2c(cc1C(F)(F)F)N(C(=O)Nc1cccc(-c3ccc(CN(C)C)cc3)c1)CC2
Inhibition (Plasmodium falciparum [1]): 100%
Inhibition (Plasmodium falciparum [2]): 93%
Inhibition (HepG2): 95%

CCOc1ccc(NC(=O)c2cn3nc(-c4ccc(OCC)cc4)cc3nc2C2CCNCC2)cc1.Cl
Inhibition (Plasmodium falciparum [1]): 100%
Inhibition (Plasmodium falciparum [2]): 39%
Inhibition (HepG2): 36%

CCN(CC)C(C)(C)CN(Cc1ccc(-c2ccc(C(F)(F)F)cc2)cc1)C(=O)Cn1c(CCc2cccc(F)c2F)nc(=O)c2ccccc21.O=C(O)C(O)C(O)C(=O)O
Inhibition (Plasmodium falciparum [1]): 91%
Inhibition (Plasmodium falciparum [2]): 79%
Inhibition (HepG2): 53%

C[C@H](NC(=O)c1c(CN2CCN(C(=O)C(C)(C)C)CC2)c(-c2cccs2)nc2ccccc12)C1CCCCC1
Inhibition (Plasmodium falciparum [1]): 89%
Inhibition (Plasmodium falciparum [2]): 62%
Inhibition (HepG2): 2%

CC(C)(C)c1ccc(CN2CCC(CNC(=O)c3cc(-c4cccc(Cl)c4)cs3)C2)cc1.O=C(O)C(F)(F)F (stereo unspecified)
Inhibition (Plasmodium falciparum [1]): 100%
Inhibition (Plasmodium falciparum [2]): 83%
Inhibition (HepG2): 44%

Cl.Clc1cc(Br)ccc1-c1ccc(CNCC2CCNCC2)o1
Inhibition (Plasmodium falciparum [1]): 96%
Inhibition (Plasmodium falciparum [2]): 39%
Inhibition (HepG2): 100%

Br.CC1(C)NC(N)=NC(=N)N1OCCCOc1cc(Cl)ccc1Cl
Inhibition (Plasmodium falciparum [1]): 96%
Inhibition (Plasmodium falciparum [2]): 96%
Inhibition (HepG2): 64%

Oc1ccc2[nH]c(-c3cccc(F)c3)nc2c1CN1CCC(N2CCCC2)CC1
Inhibition (Plasmodium falciparum [1]): 100%
Inhibition (Plasmodium falciparum [2]): 54%
Inhibition (HepG2): 0%

CCCN1CCN(CCNC(=O)c2cccc(Nc3nccc(Nc4ccc(Oc5ccccc5)cc4)n3)c2)CC1
Inhibition (Plasmodium falciparum [1]): 99%
Inhibition (Plasmodium falciparum [2]): 96%
Inhibition (HepG2): 56%

Cn1nc(-c2ccc(NC(=O)Nc3cc(C(F)(F)F)cc(C(F)(F)F)c3)c(F)c2)c2cnc(NCCN3CCOCC3)nc21.O=C(O)C(F)(F)F
Inhibition (Plasmodium falciparum [1]): 94%
Inhibition (Plasmodium falciparum [2]): 37%
Inhibition (HepG2): 43%

CCN(CC)CCNc1ccnc2c3ccccc3n(C)c12
Inhibition (Plasmodium falciparum [1]): 100%
Inhibition (Plasmodium falciparum [2]): 99%
Inhibition (HepG2): 14%

O=C(Cn1c(CCc2cccc(F)c2F)cc(=O)c2ccccc21)N(CCN1CCCCC1)Cc1ccc(-c2ccc(C(F)(F)F)cc2)cc1.O=C(O)C(O)C(O)C(=O)O
Inhibition (Plasmodium falciparum [1]): 100%
Inhibition (Plasmodium falciparum [2]): 59%
Inhibition (HepG2): 9%

COc1ccc(-c2nc3c(NCc4ccccc4)nccc3[nH]2)c(OC)c1
Inhibition (Plasmodium falciparum [1]): 99%
Inhibition (Plasmodium falciparum [2]): 21%
Inhibition (HepG2): 16%

COc1cccc2cc(C(=O)N[C@@H](CC(C)C)C(=O)N[C@H](C=NN3CC(=O)NC3=O)CC(C)C)oc12
Inhibition (Plasmodium falciparum [1]): 86%
Inhibition (Plasmodium falciparum [2]): 64%
Inhibition (HepG2): 3%

COc1ccc2nccc([C@@H](O)CN3CCC(NC(=O)/C=C/c4cc(F)cc(Br)c4)CC3)c2c1
Inhibition (Plasmodium falciparum [1]): 95%
Inhibition (Plasmodium falciparum [2]): 50%
Inhibition (HepG2): 24%

O=C(NCc1ccc(F)cc1)Nc1ccc(-c2cccc(-c3nc4cc(C(F)(F)F)ccc4[nH]3)c2)cc1
Inhibition (Plasmodium falciparum [1]): 100%
Inhibition (Plasmodium falciparum [2]): 92%
Inhibition (HepG2): 41%

Cc1cc(=NN=Cc2ccc(F)cc2)c2ccc(C(F)(F)F)cc2[nH]1
Inhibition (Plasmodium falciparum [1]): 95%
Inhibition (Plasmodium falciparum [2]): 24%
Inhibition (HepG2): 4%

N=C(N)NN=CC(=O)Nc1cccc(C(F)(F)F)c1.O=S(=O)(O)O
Inhibition (Plasmodium falciparum [1]): 99%
Inhibition (Plasmodium falciparum [2]): 25%
Inhibition (HepG2): 21%

O=C(c1cc(-c2ccccc2)n[nH]1)N1CCN(S(=O)(=O)c2ccc(Cl)s2)CC1
Inhibition (Plasmodium falciparum [1]): 88%
Inhibition (Plasmodium falciparum [2]): 81%
Inhibition (HepG2): 9%

Cc1cccc(NC(=S)NC2CCN(CCCCCNC(=O)/C=C/c3ccc(Cl)c(Cl)c3)CC2)c1
Inhibition (Plasmodium falciparum [1]): 97%
Inhibition (Plasmodium falciparum [2]): 19%
Inhibition (HepG2): 14%

— ChEMBL document CHEMBL1157539, “Thousands of chemical starting points for antimalarial lead identification” (Nature, 2010)
